Measured values as given in PubChem BioAssay (Tox21).
Values without a mark were called inactive. Results filed as inconclusive are left out. Entries that show only a call come without a potency. Active and inactive are the calls of the source. Unless noted, calls follow the shape of the full dose curve.

Experiments:
[1] = Nuclear factor erythroid 2-related factor 2/antioxidant responsive element (Nrf2/ARE) small molecule agonists: qHTS cell viability counter screen in human keratinocytes (AID 1919968; active = well fitted curve in the direction sought with a large enough effect in the repeat runs; an effect the other way counts as inactive or inconclusive; also: nearly all actives have a fitted effect of over 55% in size; also: potency is read from the fitted curve at half-maximal effect)
In short: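 HaCaT ARE reporter line, 1,500 cells/well; 5 h settle, 37 C/5% CO2; cpd in DMSO pinned; 23 h exposure; CellTiter-Fluor, 1 h; fluorescence.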

[2] = target: Gonadotropin-releasing hormone receptor (Homo sapiens) (UniProt P30968); experiment: Human gonadotropin-releasing hormone receptor (GnRHR) small molecule agonists, calcium flux assay in GnRHR-HEK293 cells (AID 1920063); also: nearly all actives have a fitted effect of over 35% in size
In short: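 GnRHR-HEK293, 1500 cells/well, 18 h 37 C/5% CO2; Ca dye 1 h 37 C; cpd pinned (DMSO), agonist mode; kinetic FL 480/540, 3 min, 1 s reads; 15 conc, n=3.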

[3] = target: KiSS-1 receptor (Homo sapiens) (UniProt Q969F8); experiment: Human kisspeptin (KISS1R) small molecule agonists, calcium flux assay in KISS1R-HEK293 cells (AID 1920064; active = well fitted curve in the direction sought with a large enough effect in the repeat runs; an effect the other way counts as inactive or inconclusive)
In short: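 Stable human KISS1R HEK293 line; 18 h plating, 37 C/5% CO2; calcium dye 1 h 37 C; compound pin transfer; kinetic fluorescence Ex/Em 480/540, 3 min.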

[4] = G protein-coupled receptor (GPCR) small molecule agonists, calcium flux assay: HEK293 wild type cell line counter screen (AID 1920065)
In short: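 Kinetic fluorescence at Ex/Em 480/540, recorded every second over 3 min, served as the read-out after compound addition. Each compound was tested at 15 concentrations in triplicate on cells pre-loaded with calcium dye for 1 h.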

[5] = p53 small molecule agonists, cell-based qHTS assay with human liver microsomes (AID 1963577);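 also: p53 response element beta-lactamase reporter cells with liver microsomes plus NADPH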
In short: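 Metabolically competent format: test substances, human liver microsomes and NADPH (both 0.5 mg/mL final) incubated with p53RE-bla cells 16 h at 37 C. Beta-lactamase reporter signal then quantified by fluorescence.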

[6] = p53 small molecule agonists, cell-based qHTS assay with rat liver microsomes (AID 1963578)
In short: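 Each plate received p53RE-bla cells, then compound, then rat liver microsomes and NADPH (both 0.5 mg/mL final). Plates were held 16 h at 37 C, and beta-lactamase activity was detected with LiveBLAzer over 2 h.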

[7] = p53 small molecule agonists, cell-based qHTS assay with human liver microsomes: qHTS cell viability counter screen (AID 1963579); also: nearly all actives have a fitted effect of over 45% in size; also: potency is read from the fitted curve at half-maximal effect
In short: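 Tox21 library compounds, delivered from DMSO stocks, were tested on p53RE-bla cells together with 0.5 mg/mL human liver microsomes and 0.5 mg/mL NADPH (final) over 16 h at 37 C; CellTiter-Glo luminescence served as the cytotoxicity measure.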

[8] = p53 small molecule agonists, cell-based qHTS assay with rat liver microsomes: qHTS cell viability counter screen (AID 1963580); also: nearly all actives have a fitted effect of over 45% in size
In short: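 Intracellular ATP, by CellTiter-Glo luminescence, defines viability. HCT-116 p53RE-bla cells, 4,000 per well, were compound-treated in the presence of rat liver microsomes and NADPH for 16 h at 37 C.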

[9] = p53 small molecule agonists, cell-based qHTS assay: qHTS cell viability counter screen (AID 1963581); also: nearly all actives have a fitted effect of over 45% in size
In short: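 HCT-116 p53RE-bla cells, 4,000/well, plated 5 h before compound pin transfer; 16 h at 37 C; bla substrate 2 h RT; then CellTiter-Glo, 30 min RT, luminescence.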

[10] = p53 small molecule agonists, cell-based qHTS assay (AID 1963582; active = well fitted activation curve with a large enough effect in the signal ratio in the repeat runs, not every such curve was filed as active; the % refers to the signal ratio)
In short: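 Reporter line: p53RE-bla. Pre-incubation 5 h, 37 C, 5% CO2; compound (DMSO, pin tool) 16 h, 37 C; B/G FRET substrate 2 h RT; fluorescence intensity read.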

[11] = target: 5-hydroxytryptamine receptor 2A (Homo sapiens) (UniProt P28223); experiment: 5-hydroxytryptamine receptor 2A (HTR2A) small molecule antagonists, cell-based qHTS assay (AID 1963586); also: nearly all actives have a fitted effect of over 45% in size
In short: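 Antagonist-mode intracellular calcium assay: DOI (4 nM) added after 5 min compound pre-incubation at room temperature to dye-loaded HTR2A-CHO cells. Fluorescence followed for 3 min, sampled every second.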

[12] = target: 5-hydroxytryptamine receptor 2A (Homo sapiens) (UniProt P28223); experiment: 5-hydroxytryptamine receptor 2A (HTR2A) small molecule agonists, cell-based qHTS assay (AID 1963587); also: nearly all actives have a fitted effect of over 30% in size
In short: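 Kinetic calcium-flux fluorescence (2 min, 1 sec intervals) after compound addition in agonist mode. HTR2A-CHO cells were cultured 18 h, then dye-loaded 1 h at 37 C.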

[13] = target: Muscarinic acetylcholine receptor M1 (Homo sapiens) (UniProt P11229); experiment: Cholinergic receptor muscarinic 1 (CHRM1) small molecule antagonists, cell-based qHTS assay (AID 1963588); also: nearly all actives have a fitted effect of over 40% in size; also: potency is read from the fitted curve at half-maximal effect
In short: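 CHRM1-CHO calcium-flux assay, antagonist mode. Cells were seeded 18 h, dye-loaded 1 h at 37 C and given compound for 5 min at RT, then acetylcholine was added at 50nM. FDSS fluorescence was read 3 min; 15 concentrations, three runs.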

[14] = target: Muscarinic acetylcholine receptor M1 (Homo sapiens) (UniProt P11229); experiment: Cholinergic receptor muscarinic 1 (CHRM1) small molecule agonists, cell-based qHTS assay (AID 1963589); also: nearly all actives have a fitted effect of over 35% in size
In short: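 Human M1 in stable CHO line; 18 h plating, 1 h dye load 37 C; cpd added (agonist mode); Ca2+ fluorescence kinetic read, 1 s intervals; 15 conc, 3 runs.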

[15] = cAMP Responsive Elements (CRE) small molecule agonists, cell-based qHTS assay (AID 1963590)
In short: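 HEK 293T CRE-bla, 2,000 cells/well, 18 h preincubation 37 C/5% CO2; cpds (DMSO) pinned, 3 h; LiveBLAzer B/G FRET substrate, 2 h RT.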

[16] = target: D(2) dopamine receptor (Homo sapiens) (UniProt P14416); experiment: Dopamine D2 receptor (DRD2) small molecule agonists, cell-based qHTS assay (AID 1963594); also: nearly all actives have a fitted effect of over 35% in size
In short: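 cAMP accumulation in DRD2-HEK293 cells measured by HTRF after 1 h detection; compounds added 10 min before NKH477 (200nM […]) forskolin-analogue stimulation, 30 min at room temperature, with Ro20-1724 present at 0.1 mM final.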

[17] = target: D(2) dopamine receptor (Homo sapiens) (UniProt P14416); experiment: Dopamine D2 receptor (DRD2) small molecule antagonists, cell-based qHTS assay (AID 1963595; active = well fitted inhibition curve with a large enough effect in the signal ratio in the repeat runs, with a control signal flat; the % refers to the signal ratio)
In short: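 Readout: HTRF cAMP, cAMP-d2 competing with cellular cAMP for anti-cAMP cryptate, read after 1 h. Cells: DRD2-HEK293. Conditions: 0.1 mM Ro20-1724, 12 nM quinpirole, 200 nM NKH477, 30 min RT.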

[18] = target: Beta-2 adrenergic receptor (Homo sapiens) (UniProt P07550); experiment: Adrenergic beta2 receptor (ADRB2) small molecule antagonists, cell-based qHTS assay (AID 1963592); also: series mostly up to about 92 µM; nearly all actives have a fitted effect of over 50% in size
In short: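 Cells (CHO, stable ADRB2 overexpression) incubated 18-20hr at 37C; compounds added from DMSO; agonist mix (1nM isoproterenol, 100uM IBMX, 25uM Ro-20-1724) added; 0.5hr RT; d2-cAMP and anti-cAMP-cryptate added; 1hr RT; 665/615 nm read.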

[19] = target: Beta-2 adrenergic receptor (Homo sapiens) (UniProt P07550); experiment: Adrenergic beta2 receptor (ADRB2) small molecule agonists, cell-based qHTS assay (AID 1963593);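 also: CHO cells stably overexpressing human ADRB2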
In short: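 CHO cells stably over-expressing ADRB2 were plated overnight at 37C, then dosed with compounds plus a stimulation mix containing 100uM IBMX and 25uM Ro-20-1724 for 0.5hr at room temperature. cAMP was measured by HTRF competition, 1hr.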

[20] = cAMP Responsive Elements (CRE) small molecule antagonists, cell-based qHTS assay (AID 1963591; active = well fitted inhibition curve with a large enough effect in the signal ratio in the repeat runs, not every such curve was filed as active; the % refers to the signal ratio)
In short: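 Beta-lactamase reporter read by FRET substrate (LiveBLAzer B/G) after 2 h at room temperature. CRE-bla HEK293T cells had received compound plus 0.25 uM (final) NKH477 for 3 h at 37 °C.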

Muscarinic acetylcholine receptor M1 (Homo sapiens), sequence (P11229 whole entry, looked up): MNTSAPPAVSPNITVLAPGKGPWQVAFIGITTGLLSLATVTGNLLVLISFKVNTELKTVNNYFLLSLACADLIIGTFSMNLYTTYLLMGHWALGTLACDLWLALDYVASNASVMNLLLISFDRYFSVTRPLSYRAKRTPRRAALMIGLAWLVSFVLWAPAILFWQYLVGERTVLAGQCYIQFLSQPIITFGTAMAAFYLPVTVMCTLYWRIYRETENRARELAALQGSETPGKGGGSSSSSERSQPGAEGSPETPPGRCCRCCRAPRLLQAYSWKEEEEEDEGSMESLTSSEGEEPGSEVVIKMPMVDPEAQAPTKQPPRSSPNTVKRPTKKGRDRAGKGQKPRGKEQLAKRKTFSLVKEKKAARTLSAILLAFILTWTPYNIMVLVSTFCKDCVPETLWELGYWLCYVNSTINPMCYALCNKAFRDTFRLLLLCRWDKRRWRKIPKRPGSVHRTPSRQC
5-hydroxytryptamine receptor 2A (Homo sapiens), sequence (P28223 whole entry, looked up): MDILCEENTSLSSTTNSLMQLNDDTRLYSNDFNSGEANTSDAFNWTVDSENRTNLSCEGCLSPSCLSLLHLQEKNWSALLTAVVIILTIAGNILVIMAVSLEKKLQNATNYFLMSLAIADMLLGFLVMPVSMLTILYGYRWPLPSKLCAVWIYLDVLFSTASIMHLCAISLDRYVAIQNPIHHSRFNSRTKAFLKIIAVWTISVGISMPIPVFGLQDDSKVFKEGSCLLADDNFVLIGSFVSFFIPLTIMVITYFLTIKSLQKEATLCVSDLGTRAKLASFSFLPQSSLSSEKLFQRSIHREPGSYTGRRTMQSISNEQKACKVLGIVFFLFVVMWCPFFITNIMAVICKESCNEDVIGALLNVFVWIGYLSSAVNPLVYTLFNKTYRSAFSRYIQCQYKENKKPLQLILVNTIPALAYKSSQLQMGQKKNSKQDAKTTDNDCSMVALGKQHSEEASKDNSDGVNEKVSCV
KiSS-1 receptor (Homo sapiens), sequence (Q969F8 whole entry, looked up): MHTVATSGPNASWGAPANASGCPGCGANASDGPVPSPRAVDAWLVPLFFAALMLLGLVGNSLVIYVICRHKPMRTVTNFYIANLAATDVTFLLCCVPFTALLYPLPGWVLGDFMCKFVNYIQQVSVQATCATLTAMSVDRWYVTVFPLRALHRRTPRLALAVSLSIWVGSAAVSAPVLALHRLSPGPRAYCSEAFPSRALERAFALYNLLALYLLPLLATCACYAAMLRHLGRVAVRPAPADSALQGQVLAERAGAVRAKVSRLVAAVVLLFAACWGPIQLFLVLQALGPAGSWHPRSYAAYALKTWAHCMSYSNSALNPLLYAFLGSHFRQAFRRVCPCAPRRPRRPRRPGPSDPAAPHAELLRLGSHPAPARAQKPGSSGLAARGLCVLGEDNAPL
Gonadotropin-releasing hormone receptor (Homo sapiens), sequence (P30968 whole entry, looked up): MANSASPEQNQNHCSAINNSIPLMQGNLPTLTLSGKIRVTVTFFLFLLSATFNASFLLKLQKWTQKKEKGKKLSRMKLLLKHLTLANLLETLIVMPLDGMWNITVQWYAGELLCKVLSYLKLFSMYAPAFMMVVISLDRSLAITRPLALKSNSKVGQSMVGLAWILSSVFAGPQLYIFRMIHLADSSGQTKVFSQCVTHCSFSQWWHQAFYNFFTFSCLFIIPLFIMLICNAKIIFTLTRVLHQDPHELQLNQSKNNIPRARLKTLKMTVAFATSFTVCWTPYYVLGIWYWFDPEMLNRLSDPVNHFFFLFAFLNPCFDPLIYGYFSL
D(2) dopamine receptor (Homo sapiens), sequence (P14416 whole entry, looked up): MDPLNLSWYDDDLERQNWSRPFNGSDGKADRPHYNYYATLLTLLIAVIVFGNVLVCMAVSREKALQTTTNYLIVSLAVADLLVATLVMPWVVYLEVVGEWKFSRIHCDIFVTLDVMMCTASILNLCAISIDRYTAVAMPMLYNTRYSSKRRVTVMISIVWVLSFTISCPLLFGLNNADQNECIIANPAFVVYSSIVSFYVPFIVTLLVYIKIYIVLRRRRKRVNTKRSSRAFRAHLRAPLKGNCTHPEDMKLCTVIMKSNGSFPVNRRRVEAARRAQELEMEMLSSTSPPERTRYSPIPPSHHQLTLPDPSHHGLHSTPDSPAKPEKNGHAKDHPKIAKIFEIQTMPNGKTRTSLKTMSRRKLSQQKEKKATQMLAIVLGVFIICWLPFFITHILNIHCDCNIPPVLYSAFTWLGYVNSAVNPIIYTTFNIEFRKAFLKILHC
Beta-2 adrenergic receptor (Homo sapiens), sequence (P07550 whole entry, looked up): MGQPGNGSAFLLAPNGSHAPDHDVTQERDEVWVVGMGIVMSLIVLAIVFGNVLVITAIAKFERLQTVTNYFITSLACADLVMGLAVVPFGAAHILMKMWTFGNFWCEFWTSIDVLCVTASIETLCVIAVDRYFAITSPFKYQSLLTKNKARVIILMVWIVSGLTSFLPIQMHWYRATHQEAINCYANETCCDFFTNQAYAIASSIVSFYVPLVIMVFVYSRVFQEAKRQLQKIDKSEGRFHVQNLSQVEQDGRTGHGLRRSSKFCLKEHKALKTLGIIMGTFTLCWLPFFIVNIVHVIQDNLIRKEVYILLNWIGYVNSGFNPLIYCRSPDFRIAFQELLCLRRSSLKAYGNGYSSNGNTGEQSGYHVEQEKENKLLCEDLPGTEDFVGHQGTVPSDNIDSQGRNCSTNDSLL

CC(=O)N/N=C/c1ccc([N+](=O)[O-])o1
Potency [1]: inactive | Potency [2]: inactive | outcome [3]: inactive | outcome [4]: inactive | Potency [5]: inactive | Potency [6]: inactive | Potency [7]: inactive | Potency [8]: inactive | Potency [9]: inactive | Potency [10]: inactive | Potency [11]: inactive | Potency [12]: inactive | Potency [13]: 0.0326 µM (active) | Potency [14]: inactive | Potency [15]: inactive | Potency [16]: inactive | Potency [17]: inactive

O=S(=O)(O)c1ccc(O)c2ncccc12
Potency [1]: inactive | Potency [2]: inactive | outcome [3]: inactive | outcome [4]: inactive | Potency [5]: inactive | Potency [6]: inactive | Potency [7]: inactive | Potency [9]: inactive | Potency [10]: inactive | Potency [11]: inactive | Potency [12]: inactive | Potency [13]: inactive | Potency [18]: inactive | Potency [19]: inactive

O=C(O)c1cc(O)c2ccccc2c1O
Potency [1]: 6.11 µM (active) | Potency [2]: inactive | outcome [3]: inactive | outcome [4]: inactive | Potency [5]: inactive | Potency [6]: inactive | Potency [7]: 8.14 µM (active) | Potency [8]: inactive | Potency [9]: inactive | Potency [11]: inactive | Potency [12]: inactive | Potency [13]: inactive | Potency [14]: inactive | Potency [20]: inactive | Potency [18]: inactive | Potency [16]: inactive

CC(=O)Nc1ccccc1C
Potency [1]: inactive | Potency [2]: inactive | outcome [3]: inactive | outcome [4]: inactive | Potency [5]: inactive | Potency [6]: inactive | Potency [7]: inactive | Potency [8]: inactive | Potency [10]: inactive | Potency [11]: inactive | Potency [12]: inactive | Potency [13]: inactive | Potency [14]: inactive | Potency [15]: inactive | Potency [20]: inactive | Potency [18]: inactive | Potency [19]: inactive | Potency [16]: inactive | Potency [17]: inactive

Cc1ccc(C=O)s1
Potency [1]: inactive | Potency [2]: inactive | outcome [3]: inactive | outcome [4]: inactive | Potency [5]: inactive | Potency [6]: inactive | Potency [7]: 40.8 µM (active) | Potency [10]: inactive | Potency [11]: inactive | Potency [12]: inactive | Potency [13]: inactive | Potency [14]: inactive | Potency [20]: inactive | Potency [18]: inactive | Potency [16]: inactive | Potency [17]: inactive

O=C(O)c1ccc2c(c1)nc(C(=O)NC1CCN(C3CC3)CC1)n2Cc1cc(-c2ccc(Cl)s2)on1
activity change, negative = cytotoxicity [1]: 2.24% [at 19 µM] | activity change [2]: -0.0073% [at 11.8 µM, active compounds read high] | activation [3]: -0.617% [at 15.8 µM] | activation [4]: 0.0965% [at 11.8 µM] | activation [5]: -1.92% [at 13.5 µM] | activation [6]: -2.62% [at 13.6 µM] | activity change, negative = cytotoxicity [8]: 1.71% [at 13.5 µM] | activity change, negative = cytotoxicity [9]: 10.9% [at 13.5 µM] | activation [10]: -1.36% [at 13.5 µM] | activity, negative = inhibition [11]: -29.3% [at 12.7 µM] | activation [14]: -0.218% [at 15.8 µM] | activity change, negative = inhibition [18]: -20.8% [at 19 µM] | activation [16]: 23% [at 19 µM] | activity change, negative = inhibition [17]: -5.22% [at 18.9 µM]

CCC(C)COC(=O)CC(C)C (stereo unspecified)
Potency [1]: inactive | Potency [2]: inactive | outcome [3]: inactive | outcome [4]: inactive | Potency [5]: inactive | Potency [6]: inactive | Potency [7]: inactive | Potency [8]: inactive | Potency [9]: inactive | Potency [11]: inactive | Potency [12]: inactive | Potency [13]: inactive | Potency [18]: inactive | Potency [16]: inactive | Potency [17]: inactive

CCCCCCCCOc1ccc(C(=O)O)cc1
Potency [1]: inactive | Potency [2]: inactive | outcome [3]: inactive | outcome [4]: inactive | Potency [5]: inactive | Potency [6]: inactive | Potency [7]: inactive | Potency [8]: inactive | Potency [12]: inactive | Potency [13]: inactive | Potency [14]: inactive | Potency [20]: inactive | Potency [18]: inactive | Potency [19]: inactive | Potency [16]: inactive | Potency [17]: inactive

CN[C@@H]1[C@H](O)[C@H](NC)[C@H]2O[C@@]3(O)C(=O)C[C@@H](C)O[C@H]3O[C@@H]2[C@H]1O
Potency [1]: inactive | Potency [2]: inactive | outcome [3]: inactive | outcome [4]: inactive | Potency [5]: inactive | Potency [6]: inactive | Potency [7]: inactive | Potency [8]: inactive | Potency [10]: inactive | Potency [15]: inactive | Potency [20]: inactive | Potency [18]: inactive | Potency [17]: inactive

O=C1Nc2cc(Cl)ccc2Oc2ccccc21
Potency [1]: inactive | Potency [2]: inactive | outcome [3]: inactive | outcome [4]: inactive | Potency [5]: inactive | Potency [6]: inactive | Potency [7]: inactive | Potency [8]: inactive | Potency [10]: inactive | Potency [12]: inactive | Potency [14]: inactive | Potency [15]: inactive | Potency [18]: inactive | Potency [16]: inactive | Potency [17]: inactive

O=C(NCCCN1CCOCC1)c1ccc(Cl)cc1
Potency [1]: inactive | Potency [2]: inactive | outcome [3]: inactive | outcome [4]: inactive | Potency [5]: inactive | Potency [6]: inactive | Potency [7]: inactive | Potency [9]: inactive | Potency [10]: inactive | Potency [11]: inactive | Potency [12]: inactive | Potency [13]: inactive | Potency [14]: inactive | Potency [15]: inactive | Potency [20]: inactive | Potency [18]: inactive | Potency [16]: inactive | Potency [17]: inactive

CCc1cc(Cc2cc(CC)cc(C(C)(C)C)c2O)c(O)c(C(C)(C)C)c1
Potency [1]: 13.7 µM (active) | Potency [2]: inactive | outcome [3]: inactive | outcome [4]: inactive | Potency [5]: inactive | Potency [6]: inactive | Potency [7]: inactive | Potency [8]: inactive | Potency [10]: inactive | Potency [11]: inactive | Potency [12]: inactive | Potency [14]: inactive | Potency [16]: inactive | Potency [17]: inactive

CC(C)Cc1nccs1
Potency [1]: inactive | Potency [2]: inactive | outcome [3]: inactive | outcome [4]: inactive | Potency [5]: inactive | Potency [6]: inactive | Potency [8]: inactive | Potency [11]: inactive | Potency [12]: inactive | Potency [13]: inactive | Potency [14]: inactive | Potency [20]: inactive | Potency [16]: inactive | Potency [17]: inactive
